The list is not random: actives were taken first. Their share in the collection is about 4.7%.
D1 agonist = activates the human D1 dopamine receptor; AID 504660; P21728; 360,000 compounds, 1% hits; activation, % at 2 µM; HEK293 T-REx D1 cells, calcium flux, agonist mode
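Tetracycline-induced HEK293 TREx D1 cells, force-coupled to calcium signalling, were dye-loaded with a no-wash calcium kit. Compound was pin-added after a 10 s baseline. Fluorescence was read kinetically at 1 cycle/s for 180 s, with calcium rises flagged as agonism.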
TRHR PAM = allosterically enhances the human TRH receptor. P34981. TRHR cells, fluo-8 calcium fluorescence, EC20 TRH enhancement. enhancement, % at 2 µM. 360,000 compounds, 0.66% hits; in the data active = enhancement above about 30%
Target sequence (P34981 whole entry, looked up): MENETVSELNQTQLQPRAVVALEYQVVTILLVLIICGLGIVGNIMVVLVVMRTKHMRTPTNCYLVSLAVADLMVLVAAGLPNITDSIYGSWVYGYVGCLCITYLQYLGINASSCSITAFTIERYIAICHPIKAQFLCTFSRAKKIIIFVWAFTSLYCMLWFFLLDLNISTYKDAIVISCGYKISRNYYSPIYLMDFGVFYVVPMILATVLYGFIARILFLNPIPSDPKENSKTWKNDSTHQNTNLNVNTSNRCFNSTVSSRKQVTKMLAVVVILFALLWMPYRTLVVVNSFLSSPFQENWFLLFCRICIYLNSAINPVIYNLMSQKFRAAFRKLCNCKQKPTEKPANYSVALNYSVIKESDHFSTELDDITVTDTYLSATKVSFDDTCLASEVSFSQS
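TRHR-expressing cells loaded with fluo-8 calcium dye were read kinetically (ex 480/em 530) during compound addition, then stimulated with an EC20 of TRH (10 nM final). Enhancement of the Gq-mediated intracellular calcium response was scored.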
TRHR ag = activates the human TRH receptor; TRHR cells, calcium flux fluo-8, FDSS agonist mode; 360,000 compounds, 0.18% hits; P34981; activation, % at 2 µM
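TRHR-expressing cells loaded with fluo-8 calcium dye; 23 nL library compound pin-transferred, kinetic FDSS fluorescence (Ex 480/Em 530) recorded about 180 s for agonist-induced calcium release, before a 10 nM TRH EC20 addition for potentiator mode.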
D1 potentiator = human D1 dopamine receptor positive modulation; P21728; 360,000 compounds, 0.036% hits; HEK293 TREx D1 cells, calcium flux, dopamine EC20 potentiation; potentiation, % at 10 µM; in the data active = potentiation above about 30%
D1 antag = human D1 dopamine receptor antagonism | P21728 | HEK293 TREx D1 cells, calcium flux, dopamine EC80; hits give low values | activity change, negative = inhibition, % at 10 µM | 360,000 compounds, 3.2% hits | AID 504652; in the data active = activity change below about -30%
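Compound effects on dopamine-evoked calcium signalling were measured in tetracycline-induced HEK293 Trex D1 cells. Dopamine at EC80 followed a 180 s compound pre-read, and fluorescence was tracked kinetically for 180 s more.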
Numbers stand for hits. Cut-off read from the data, not from the text of the source, unless noted: active = activation above about 30%; inactive = the rest.

CC(=O)N1CCN(S(=O)(=O)c2cccc(C(=O)NC3CC3)c2)CC1 was read as D1 agonist inactive, TRHR PAM inactive, TRHR ag inactive, D1 potentiator inactive and D1 antag inactive.
Screening COc1ccc(OC)c(NC(=O)N(C)CCc2c(C)nn(C)c2C)c1 returned D1 agonist inactive, TRHR PAM inactive, TRHR ag inactive, D1 potentiator inactive and D1 antag inactive.
Screening Cn1c2ccsc2c2ncn(Cc3ccc(F)cc3)c(=O)c21 returned D1 agonist inactive, TRHR PAM 36, TRHR ag inactive, D1 potentiator inactive and D1 antag inactive.
FC(F)(F)c1ccc(NC(=S)NCc2ccccc2)cc1 was read as D1 agonist inactive, TRHR PAM inactive, TRHR ag inactive, D1 potentiator inactive and D1 antag -37.
Cc1ccccc1C(=O)N=c1ccn(-c2nc3ccccc3nc2NS(=O)(=O)c2ccccc2)cc1 was read as D1 agonist 38.8, TRHR PAM inactive, TRHR ag inactive, D1 potentiator inactive and D1 antag inactive.
`Nc1nc2c(s1)CC(c1ccccc1)CC2` (configuration not stated) gave D1 agonist inactive, TRHR PAM inactive, TRHR ag inactive, D1 potentiator inactive and D1 antag -30.
Screening CCCCN(Cc1ccccc1)S(=O)(=O)c1cc(Br)cc2c1N(C(C)=O)CC2 returned D1 agonist inactive, TRHR PAM inactive, TRHR ag inactive, D1 potentiator inactive and D1 antag inactive.
For COc1ccc(C2=NNC(c3cccnc3)=Nc3ccccc32)cc1 the results were D1 agonist inactive, TRHR PAM inactive, TRHR ag inactive, D1 potentiator inactive and D1 antag inactive.
For Cc1cc(C)cc(N2CC(c3nnc(NC(=O)c4ccco4)s3)CC2=O)c1 (configuration not stated) the results were D1 agonist inactive, TRHR PAM inactive, TRHR ag inactive, D1 potentiator inactive and D1 antag inactive.
Cc1ccc(C(=O)NCCONC(=O)c2ccc(C)cc2)cc1 was read as D1 agonist inactive, TRHR PAM inactive, TRHR ag inactive, D1 potentiator inactive and D1 antag inactive.
Cc1ccccc1C(=O)NC1CC2CCCC(C1)N2Cc1ccccc1 (configuration not stated) was read as D1 agonist inactive, TRHR PAM inactive, TRHR ag inactive, D1 potentiator inactive and D1 antag inactive.
O=C(C1=C[C@@H](c2ccc(Br)cc2)C[C@@H](OCc2ccc(CO)cc2)O1)N1CCOCC1 was read as D1 agonist inactive, TRHR PAM inactive, TRHR ag inactive, D1 potentiator inactive and D1 antag inactive.
CCOC(=O)c1cc(-c2ccc(C)cc2)n(CC(=O)Nc2ccc(OC)c(Cl)c2)c1C was read as D1 agonist inactive, TRHR PAM inactive, TRHR ag inactive, D1 potentiator inactive and D1 antag inactive.
For COc1ccc(NC(=O)C(C)n2nnc3sc(-c4ccccc4)cc3c2=O)cc1Cl (configuration not stated) the results were D1 agonist inactive, TRHR PAM inactive, TRHR ag inactive, D1 potentiator inactive and D1 antag inactive.
For COc1ccc(CCNC(=O)[C@H](CC(C)C)NC(=O)N2CCn3c2nc2ccccc23)cc1OC the results were D1 agonist inactive, TRHR PAM inactive, TRHR ag inactive, D1 potentiator inactive and D1 antag inactive.
Screening C[C@@H]1C=C(C(=O)N2CCN(Cc3ccc4c(c3)OCO4)CC2)O[C@H](OCCCCO)C1 returned D1 agonist inactive, TRHR PAM inactive, TRHR ag inactive, D1 potentiator inactive and D1 antag -38.
Cc1nc(NCCCn2ccnc2)c2ccccc2n1 was read as D1 agonist inactive, TRHR PAM inactive, TRHR ag inactive, D1 potentiator inactive and D1 antag inactive.
Cc1ccc(CN(C(=O)COc2ccc(Br)cc2)C2CCS(=O)(=O)C2)o1 (configuration not stated) was read as D1 agonist inactive, TRHR PAM inactive, TRHR ag inactive, D1 potentiator inactive and D1 antag inactive.
Screening CCOc1ccc(N(CC(=O)NCCOc2ccc(C)cc2)S(=O)(=O)c2ccccc2)cc1 returned D1 agonist 54, TRHR PAM inactive, TRHR ag inactive, D1 potentiator inactive and D1 antag -38.
`Cc1cc(C)cc(Nc2c3c(nc4ncnn24)CCC3)c1` gave D1 agonist inactive, TRHR PAM inactive, TRHR ag inactive, D1 potentiator inactive and D1 antag inactive.
Screening Cc1ccc(S(=O)(=O)CCC(=O)OC(C)C(=O)NC2CCCCC2C)cc1 (configuration not stated) returned D1 agonist inactive, TRHR PAM inactive, TRHR ag inactive, D1 potentiator inactive and D1 antag -42.
Screening CCOc1ccc(CCNC(=O)c2c(C)oc3ncn(CC(C)C)c(=O)c23)cc1OCC returned D1 agonist inactive, TRHR PAM inactive, TRHR ag inactive, D1 potentiator inactive and D1 antag inactive.
For O=C(Nc1ccc(S(=O)(=O)N2CCOCC2)cc1)c1ccc(Cl)cc1 the results were D1 agonist inactive, TRHR PAM inactive, TRHR ag inactive, D1 potentiator inactive and D1 antag -40.
CCOc1ccc(C(=O)Nc2cccc(NC(=O)c3ccc(Cl)cc3Cl)c2)cc1 was read as D1 agonist inactive, TRHR PAM inactive, TRHR ag inactive, D1 potentiator inactive and D1 antag inactive.
`Cc1cccc(-n2nnnc2SCc2csc(-c3ccccc3)n2)c1` gave D1 agonist 42, TRHR PAM inactive, TRHR ag inactive, D1 potentiator inactive and D1 antag inactive.
Screening O=c1c2[nH]c3ccsc3c2cnn1Cc1ccccc1F returned D1 agonist inactive, TRHR PAM inactive, TRHR ag inactive, D1 potentiator inactive and D1 antag inactive.
`C=Cc1nc(Nc2cc(F)cc(F)c2)nc(NC2CCCC2)n1` gave D1 agonist inactive, TRHR PAM inactive, TRHR ag inactive, D1 potentiator inactive and D1 antag inactive.
Screening O=C(NCCc1ccc(Cl)cc1)Nc1ccc(Cl)cc1 returned D1 agonist inactive, TRHR PAM inactive, TRHR ag inactive, D1 potentiator inactive and D1 antag -34.
`O=C(O)c1ccccc1-c1nc2ccccc2c(=O)[nH]1` gave D1 agonist inactive, TRHR PAM inactive, TRHR ag inactive, D1 potentiator inactive and D1 antag -40.
CC(C)[C@H](NC(=O)C1CCN(S(=O)(=O)c2ccccc2)CC1)C(=O)NCc1ccccc1 was read as D1 agonist inactive, TRHR PAM inactive, TRHR ag inactive, D1 potentiator inactive and D1 antag -45.
Screening Cc1cccc(CNC(=O)c2cnc3c(-c4cccc(C)c4)c(C)nn3c2C)c1 returned D1 agonist inactive, TRHR PAM inactive, TRHR ag inactive, D1 potentiator inactive and D1 antag -33.
COC(=O)c1cc(OC)c(OC)cc1NC(=S)N1CCN(Cc2ccccc2)CC1 was read as D1 agonist inactive, TRHR PAM inactive, TRHR ag inactive, D1 potentiator inactive and D1 antag -32.

Screening data from PubChem.
